TCR act: activates T cell receptor signaling | Potency, µM (series often up to 9.22 µM), actives largely listed as activators | primary human leukocytes, anti-CD3, IL-2 HTRF, 48 h | 330,000 tested, under 10 active | AID 504894
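Primary human leukocytes incubated 48 hr with anti-CD3 beads plus compound, without co-stimulation. Secreted IL-2 measured by HTRF (europium cryptate/d2 anti-IL-2 pair, 320 nm excitation, 665 nm emission).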
PTHR1 ag: activates the human parathyroid hormone receptor PTHR1 | Q03431 | HEK293 GP2 PTHR1 cells, GloSensor cAMP luminescence, 1 h | Potency, µM (titrated, usually from 115 µM), actives largely listed as activators | hit rate 0.075% among 410,000 | AID 743266; note: nearly all actives have a fitted effect of over 55% in size
Target sequence (Q03431 whole entry, looked up): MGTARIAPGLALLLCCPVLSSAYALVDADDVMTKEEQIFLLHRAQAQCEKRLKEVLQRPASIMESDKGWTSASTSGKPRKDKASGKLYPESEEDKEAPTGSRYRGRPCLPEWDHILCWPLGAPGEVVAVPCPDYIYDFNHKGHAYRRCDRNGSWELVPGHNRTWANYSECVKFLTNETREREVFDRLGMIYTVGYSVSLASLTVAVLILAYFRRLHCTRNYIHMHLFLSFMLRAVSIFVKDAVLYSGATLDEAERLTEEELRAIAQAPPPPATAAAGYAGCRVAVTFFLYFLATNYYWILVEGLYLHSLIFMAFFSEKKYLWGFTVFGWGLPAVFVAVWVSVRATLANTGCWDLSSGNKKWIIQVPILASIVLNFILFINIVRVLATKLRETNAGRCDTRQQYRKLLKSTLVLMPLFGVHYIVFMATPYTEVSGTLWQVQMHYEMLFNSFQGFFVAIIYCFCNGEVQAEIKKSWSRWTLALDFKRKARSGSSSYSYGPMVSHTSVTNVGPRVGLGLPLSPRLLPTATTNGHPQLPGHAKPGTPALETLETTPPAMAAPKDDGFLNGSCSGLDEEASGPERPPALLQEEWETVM
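HEK-293-derived GP2 cells expressing PTHR1 and a GloSensor cAMP reporter, 3,000/well, plated overnight, given luciferin plus IBMX (each 0.5 mM as added) for 1 h at 37 °C, then compound for 1 h at 37 °C. Luminescence was read after 15 min at room temperature.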
BCR signal inh: inhibitors of chronic active B-cell receptor signaling | ABC-DLBCL IkBa-CBG/CBR reporter, luminescence ratio, 4 h | Potency, µM (doses to about 46.1 µM), actives largely listed as inhibitors | hit rate 0.05% among 340,000; active = well fitted inhibition curve with a large enough effect in the signal ratio, with a control signal flat, not every such curve was filed as active; inconclusive = small, poorly fitted or top-dose-only effect, or effect the other way, or a change in a side signal; the % refers to the signal ratio
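Doxycycline induced both beetle luciferases in TMD8 lymphoma cells; IKK-driven degradation limits the IkappaBalpha-fused green signal, while red luminescence normalises for cell number and nonspecific effects. Compounds tested up to 46 uM, 4 hrs.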
IL2 activator: activators of IL-2 | IL-2 activation reporter assay, cell-based qHTS; stimulated with anti-CD3/CD4/CD28 beads; in transgenic mouse T cells | activation, % (series mostly up to about 46 µM) | hit rate 0.065% among 360,000 | AID 652025; in the data active = activation above about 50%; inconclusive = mostly about 30% to 49%
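Quantitative HTS in unstimulated transgenic mouse T cells, with memory T cells as non-tolerant control and PMA/ionomycin as tolerance-bypass control. Compound pretreatment lasted 60 minutes before 18 h bead stimulation; EGFP/DsRed fluorescence read.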
BRCA1 expr act: BRCA1 expression activation; MCF7-BRCA1-FFLuc reporter, luminescence, 48 h; response scale: scaled: vehicle 0%, 10 µM genistein 100%; Potency, µM (highest dose often 46.1 µM), most hits filed as activators; hit rate 1.1% among 380,000; note: nearly all actives have a fitted effect of over 80% in size
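Quantitative HTS in MCF7 cells stably reporting BRCA1 expression via firefly luciferase. Compound treatment lasts 48 h at 37 °C in phenol-red free MEM. Activation is expressed relative to genistein at 10 microM and DMSO.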
Mito fusion yeast: mitochondrial division inhibition or fusion activation; AID 485298; Potency, µM (doses to about 46.1 µM), usual class: activators; hit rate 0.23% among 320,000; S. cerevisiae fusion-defective mutant growth rescue, CellTiterGlo 48 h; note: nearly all actives have a fitted effect of over 45% in size
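Luminescent cell viability in 1536-well qHTS format served as the measure of rescued growth in ts fusion-mutant S. cerevisiae cultured on non-fermentable YPEG for 48 hours at 37C.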
Large screens that a line does not name were inactive; ! = repeats disagree. Compounds with a hit are over-represented: about 1.3% of the library has one in this group of screens. Unless noted, calls come from the whole dose curve; as a rule, active = well fitted curve in the direction sought with a large enough effect; inconclusive = small, poorly fitted or top-dose-only effect, or another doubt; inactive = no such curve, though single readings can be large; an effect the other way counts as inactive or inconclusive.

COc1cc2c(cc1O)CC[C@@H]1[C@@H]2CC[C@]2(C)[C@@H](O)CC[C@@H]12	BCR signal inh inconclusive, Mito fusion yeast 21µM!
CC(=O)c1ccc2c(c1)OCO2	none
CCOc1ccccc1NC(=O)NCc1ccc2c(c1)CCN2C(=O)c1ccccc1	none (no result: TCR act, BCR signal inh, IL2 activator, BRCA1 expr act, Mito fusion yeast)
CC(=O)OC1CCC2(C)C(CCC3C2CC(=O)C2(C)C3CC(N3CC3)C2C(C)=O)C1 (stereo unspecified)	PTHR1 ag 50µM (no result: BCR signal inh, Mito fusion yeast)
COc1ccc(NC(=O)N2CCC3(CC2)OCCO3)cc1OC	none
Cc1nn(CC(C)C)c(Cl)c1C(=O)NC1CCC(C)CC1 (stereo unspecified)	BRCA1 expr act 3.2µM
CC12CCC(=O)C=C1CCC1C2CCC2(C)C(O)CCC12 (stereo unspecified)	BCR signal inh inconclusive
N/C(=N\OC(=O)c1ccc2c(c1)OCO2)c1cccnc1	BCR signal inh inconclusive, BRCA1 expr act 10µM
Cc1nc2ccc(P(=O)(O)O)cc2s1	none (no result: TCR act, PTHR1 ag, IL2 activator, BRCA1 expr act)
COc1ccc(OC)c(N=Cc2c(O)n(Cc3ccccc3)c(=S)[nH]c2=O)c1	BCR signal inh inconclusive, IL2 activator 80
N[C@@H](Cn1ccc(=O)c(O)c1)C(=O)O	none (no result: TCR act, PTHR1 ag, BCR signal inh, IL2 activator, BRCA1 expr act)
Nc1ccc(CCN2CCN(c3cccc(C(F)(F)F)c3)CC2)cc1	Mito fusion yeast 9.2µM (no result: BCR signal inh)
CCCCn1c(NC(=O)c2ccc(Br)o2)c(C(=O)OCC)c2nc3ccccc3nc21	BCR signal inh inconclusive, Mito fusion yeast 8.9µM
COC(=O)C1=C(c2ccccc2OCc2ccccc2)C[C@@H]2CC[C@H]1N2C(=O)NCCc1ccc(F)cc1	BCR signal inh inconclusive, Mito fusion yeast 8.9µM
O=C(NNC(=S)Nc1ccccc1)C1CCCCC1	BCR signal inh inconclusive
C[n+]1c(-c2ccccc2)cc(-c2ccc(Cl)cc2)cc1-c1ccccc1	none
CN(C)c1ccc(N=Nc2ccccc2)cc1	BRCA1 expr act 10µM (no result: TCR act, PTHR1 ag, BCR signal inh, IL2 activator, Mito fusion yeast)
CN(C)c1ccc(P(=S)(N(C)C)N(C)C)cc1	none (no result: TCR act)
C=C1C=C(C(F)F)n2ncc(C(=O)NCc3ccccc3F)c2N1	none (no result: TCR act, PTHR1 ag, BCR signal inh, IL2 activator, Mito fusion yeast)
CCNc1nc(-c2ccc(Cl)cc2)cs1	BCR signal inh inconclusive, BRCA1 expr act 2.8µM
Cn1nc(C(C)(C)C)cc1C(=O)N1CCCCC1c1cc(C(=O)Nc2ccc(F)c(Cl)c2)no1 (stereo unspecified)	none (no result: TCR act, BCR signal inh, Mito fusion yeast)
CCC12CN3CC(CC)(CN(C1)C3c1c(C)[nH]c(=O)[nH]c1=O)C2=O (stereo unspecified)	none (no result: TCR act, BCR signal inh, IL2 activator, BRCA1 expr act, Mito fusion yeast)
CN(CC(=O)N1CCc2ccccc21)S(=O)(=O)c1cccs1	BRCA1 expr act 4µM
Nc1ccccc1C(=O)OCC(=O)N1CCc2ccccc21	BCR signal inh inconclusive, BRCA1 expr act inconclusive
Cc1nc(-c2ccc(Cl)cc2)sc1C1(C)CC(c2ccccc2)=NO1 (stereo unspecified)	BRCA1 expr act 11µM (no result: BCR signal inh, Mito fusion yeast)
COc1cc(NS(=O)(=O)c2cc(Br)cc3c2N(C(=O)C2CC2)CC3)cc(OC)c1	BCR signal inh inconclusive (no result: TCR act, IL2 activator, BRCA1 expr act, Mito fusion yeast)
O=c1c2ccccc2nc(/C=C/c2cc(Br)ccc2O)n1CCCO	BCR signal inh inconclusive
COc1cc(CC2C(=O)N(C)C(=O)N(C)C2=O)ccc1OCc1ccccc1	BRCA1 expr act 13µM
CCOC(=O)c1ccccc1C(=O)OCC	none (no result: BCR signal inh, Mito fusion yeast)
CCCCOc1ccc(C(=O)NCC(=O)N2CCN(C/C=C/c3ccccc3)CC2)cc1	none (no result: TCR act, BCR signal inh, Mito fusion yeast)
Cn1cc([N+](=O)[O-])c(C(=O)Nc2ccc3c(C(F)(F)F)cc(=O)oc3c2)n1	none
c1ccc2sc(C3(N4CCCCC4)CCCCC3)cc2c1	none (no result: TCR act, PTHR1 ag, BCR signal inh, IL2 activator, BRCA1 expr act)
Cc1oc(-c2ccc(Cl)cc2)nc1CN1CCC(C(=O)NCCCN2CCN(c3cccc(Cl)c3)CC2)CC1	none (no result: TCR act, BCR signal inh, IL2 activator, BRCA1 expr act, Mito fusion yeast)
CCOP(=S)(OCC)c1ccc(N(C)C)cc1	PTHR1 ag 18µM
Cc1ccc(C)c(NC(=O)Cn2nc(C)c3nn(-c4ccc(Cl)cc4)c(C)c3c2=O)c1	none (no result: TCR act, BCR signal inh, IL2 activator, BRCA1 expr act, Mito fusion yeast)
Cc1nc2ccc(NC(=O)c3ccc(Cl)s3)cc2s1	BRCA1 expr act 3.5µM
Cc1ccc(S(=O)(=O)Cc2ccc(C(=O)N3CCN(c4cccc(C)c4C)CC3)o2)cc1	BCR signal inh 13µM
Cc1ccc(NC(=O)c2cnc3sc(N4CCOCC4)nn3c2=O)cc1N(C)C	none (no result: TCR act, BCR signal inh, IL2 activator, BRCA1 expr act, Mito fusion yeast)
COc1ccc(S(=O)(=O)Cc2ccc(C(=O)N3CCC4(CC3)OCCO4)o2)cc1	none
Cc1nn(Cc2ccccc2Cl)c(Cl)c1C(=O)OCC(=O)NC(=O)NC1CCCCC1	Mito fusion yeast inconclusive
COc1cccc(NC(=O)N2CCC3(CC2)OCCO3)c1	BRCA1 expr act 11µM
CCOC(=O)c1sc(=NC(=O)c2ccc(C)c(C)c2)n(C)c1C	BRCA1 expr act 3.2µM
O=C(CCl)c1ccc(O)c(O)c1	none (no result: TCR act, PTHR1 ag, BCR signal inh, IL2 activator, Mito fusion yeast)
CC(C)C(=O)Nc1ccc([N+](=O)[O-])c(C(F)(F)F)c1	Mito fusion yeast 15µM!

Assay outcomes as filed in PubChem BioAssay.
